D2 ag-1: human D2 receptor agonism in beta-arrestin assay | P14416 | DiscoveRx PathHunter D2 beta-arrestin, luminescence, 90 min; 100% = 57 uM dopamine signal | activation, % (no concentration beside the values) | actives 0.084% (n = 360,000); in the data active means activation above about 40%; inconclusive means between about 15% and that limit
Target sequence (P14416 whole entry, looked up): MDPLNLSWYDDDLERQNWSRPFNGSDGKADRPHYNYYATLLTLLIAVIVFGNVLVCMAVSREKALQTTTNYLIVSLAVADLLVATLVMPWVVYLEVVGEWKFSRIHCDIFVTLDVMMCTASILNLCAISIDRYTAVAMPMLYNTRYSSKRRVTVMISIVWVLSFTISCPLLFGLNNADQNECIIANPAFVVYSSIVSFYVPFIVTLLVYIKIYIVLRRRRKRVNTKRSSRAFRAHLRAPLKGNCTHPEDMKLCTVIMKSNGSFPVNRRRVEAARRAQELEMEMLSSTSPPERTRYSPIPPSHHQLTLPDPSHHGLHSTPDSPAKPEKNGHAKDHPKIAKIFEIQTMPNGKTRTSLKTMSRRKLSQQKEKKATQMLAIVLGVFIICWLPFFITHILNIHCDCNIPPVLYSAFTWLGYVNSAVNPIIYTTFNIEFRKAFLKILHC
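DiscoveRx PathHunter D2 beta-arrestin cells (2,100/well) attached overnight, then compound-stimulated 90 min at 37 C in HBSS/10 mM HEPES/0.1% Tween-20 buffer; beta-galactosidase complementation read by luminescence after 1 h at ambient temperature. Dopamine 57 uM final (EC100) as control.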
D2 PAM-1: positive allosteric modulators of human D2 dopamine receptor | actives 0.23% (n = 360,000) | P14416 | potentiation, % (no concentration beside the values) | DiscoveRx D2 beta-arrestin cells, luminescence, 90 min; 100% = 57 uM dopamine signal; in the data active means potentiation above about 50%; inconclusive means mostly about 30% to 49%
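PathHunter beta-arrestin assay in DiscoveRx D2 cells. Compounds were added with an EC20 of dopamine (50 nM final) for 90 min at 37 deg C. Luminescence was read 1 h after detection reagent, with 57 uM dopamine as the EC100 control.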
D2 ag-2: activates the human D2 dopamine receptor. actives 0.53% (n = 340,000). HEK293 T-REx D2 cells, calcium flux agonist mode. activation, % at 2 µM. P14416;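 active means activation over 3 SD above normal in the single-dose calcium agonist read, cut at about 30% in these data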
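Agonism is scored from calcium flux in a force-coupled, inducible HEK293 cell line expressing D2, read kinetically for 180 s after compound addition against dopamine controls.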
D2 antagonist: antagonizes the human D2 dopamine receptor; inhibition, % at 10 µM; P14416; AID 485344; actives 2% (n = 340,000); HEK293 TREx D2 cells, calcium flux, dopamine EC80; in the data active means inhibition above about 30%; inactive means below that, where a call was filed
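Calcium mobilization kinetics were recorded at 1 s intervals in tetracycline-induced HEK293 T-REx D2 cells, first for 180 s after compound addition and then 180 s after EC80 dopamine.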
D2 PAM-2: positively modulates the human D2 dopamine receptor allosterically; HEK293 T-REx D2, calcium flux, EC20 dopamine potentiation; potentiation, % at 10 µM; actives 0.34% (n = 340,000); AID 485347;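 active means potentiation over 3 SD above the plate norm, cut at about 30% in these data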
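Potentiation of an EC20 dopamine calcium response measured kinetically over 180 s, after a preceding 180 s compound-only read flagging agonists. Cells: inducible Hek293 Trex D2 line, 4000/well, cultured overnight at 30 C before dye loading.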
Hits are given with their value; i = inactive; ? = inconclusive; nt = no result given. Most compounds without a hit are left out; they make up all but 2.4% or so of the library.

SMILES	D2 ag-1	D2 PAM-1	D2 ag-2	D2 antagonist	D2 PAM-2
Cn1c(=O)n(C)c2cc(CNCCc3ccc(F)cc3)ccc21	nt	nt	i	nt	i
CSc1ccc(C(=O)C2CCCN(CCCn3cccn3)C2)cc1 (configuration not stated)	i	i	i	36	i
CCOC(=O)c1cncn1C(C)c1ccccc1 (configuration not stated)	i	i	i	35	i
CN1C(=O)C(=Cc2cn(CC(=O)N3CCCC3)c3ccccc23)C(=O)N(C)C1=O	i	i	i	30	31
Cc1cccc(CS(=O)(=O)Cc2ccc(C(=O)N3CCC4(CC3)OCCO4)o2)c1	i	i	i	40	i
O=C1N(c2nncs2)CCN1[N+](=O)[O-]	i	69	i	i	i
CC(C)(C)c1ccc(C(=O)C2CCCN(C3CCC3)C2)cc1 (configuration not stated)	i	i	i	37	i
O=c1[nH]c2ccccc2n1C1CCN(CCCC(c2ccc(F)cc2)c2ccc(F)cc2)CC1	i	i	i	87	i
CC[C@@H](CO)NC(=O)[C@@H]1C=C2c3cccc4[nH]cc(c34)C[C@H]2N(C)C1	42	?	nt	nt	nt
Oc1ccc(CC2CC3CCN2CC3)cc1O (configuration not stated)	i	i	30	i	i
Cc1cccc(-c2nn3c(=O)cc(CN4CCN(C(=O)COc5ccc(Cl)cc5)CC4)nc3s2)c1	nt	nt	i	nt	i
ON1C2CCCCC2N(O)C1c1ccccc1F (configuration not stated)	i	i	i	50	i
C1=C(CCNCc2ccccc2)CCCC1	i	i	i	39	i
Oc1ccc(C[C@H]2NCCc3cc(O)c(O)cc32)cc1O	i	i	i	85	i
CCOC(=O)C1(CCc2ccccc2)CCN(Cc2cccc3cnccc23)CC1	i	i	i	i	i
CNc1cc(N2CCNCC2)ccc1[N+](=O)[O-]	i	i	i	i	i
COc1ccc(OCC(=O)N2CCN(CCc3ccccn3)CC2)cc1	nt	nt	i	nt	i
Cc1cc(OCC(=O)N2CCN(CCc3ccncc3)CC2)cc(C)c1Cl	nt	nt	nt	nt	i
COc1ccc(CN2CCCC(C(=O)c3sccc3C)C2)cc1O (configuration not stated)	i	i	i	41	i
c1cc2n(c1)-c1c(ccc3c1OCO3)CNC2c1ccc2c(c1)OCO2 (configuration not stated)	i	i	i	51	i
COC(=O)C1=C(c2ccc(-c3ccccc3)c(F)c2)C[C@@H]2CC[C@H]1N2C(=O)NCC1CC1	i	i	i	i	i
O=C(COC(=O)Cc1ccccc1)Nc1nnc(-c2ccccc2)o1	i	i	i	31	i
CCCCCCn1c(O)c(C=Nc2ccccc2N2CCOCC2)c(=O)[nH]c1=S	i	i	i	37	i
COC(=O)CC1=C(C(=O)OC)C2(C(=O)Nc3c(C)cccc32)C(C#N)=C(N)O1 (configuration not stated)	i	70	i	i	i
CCCCC1(CCCC)C(=O)NC(=Nc2cccc(C)c2)NC1=O	i	i	i	i	i
SMILES	D2 ag-1	D2 PAM-1	D2 ag-2	D2 antagonist	D2 PAM-2
COc1ccc(Cl)cc1NC(=O)CN1C(=O)CN=C(c2ccccc2)c2cc(Cl)ccc21	nt	nt	i	nt	i
Cc1cccc(N2CCN(Cc3ccc4c(c3)OCO4)CC2)c1C	i	i	i	66	i
CC(=O)N1CN2CN(C1)CN(C(C)=O)C2	i	i	i	i	34
CC(C)c1ccc(NC(=O)CN2C(=O)CN=C(c3ccccc3)c3ccccc32)cc1	nt	nt	i	nt	i
CCOC(=O)C1CCCCC12C(C#N)=C(N)Oc1n[nH]c(C)c12 (configuration not stated)	i	i	i	30	i
CSc1ccccc1C(=O)C1CCCN(Cc2ccn[nH]2)C1 (configuration not stated)	i	i	i	48	i
CCOc1ccc(CN2C(=O)c3ccccc3Sc3ccc(C(=O)N4CCC5(CC4)OCCO5)cc32)cc1	nt	nt	i	nt	i
Cc1ccccc1-n1nc(C)c2c1NC(=O)CSC2c1ccc(N(C)C)cc1 (configuration not stated)	nt	nt	i	nt	i
O=C(COc1ccccc1F)N1CCN(Cc2cc(=O)n3nc(-c4ccccc4Cl)sc3n2)CC1	nt	nt	i	nt	i
Cc1ccsc1C(=O)C1CCCN(Cc2cccc(-n3cccn3)c2)C1 (configuration not stated)	i	i	i	i	i
O=[N+]([O-])c1ccccc1CN1CC=C(c2ccc(F)cc2)CC1	i	i	i	i	i
CCn1ccnc1CN1CCCC(C(=O)c2ccc(SC)cc2)C1 (configuration not stated)	i	i	i	i	i
Cc1ccc(Cn2cccc(C(=O)Nc3ccc4c(c3)OCCO4)c2=O)cc1	nt	nt	i	nt	i
CCOC(=O)CC1=C(C(=O)OCC)C2(C(=O)Nc3ccccc32)C(C#N)=C(N)O1 (configuration not stated)	i	75	i	i	i
COc1ccc(OCC(=O)N2CCN(Cc3cc(=O)n4nc(-c5ccc(OC)cc5)sc4n3)CC2)cc1	nt	nt	i	nt	i
Cc1ccc(OCC(=O)Nc2ccc(Cl)cc2C(=O)c2ccccc2)c(Br)c1	nt	nt	i	nt	i
CCc1ccc(-c2nn(Cc3ccccc3)cc2C=O)cc1	i	i	i	35	i
O=C1CN=C(c2ccccc2Cl)c2cc(Cl)ccc2N1Cc1cccc(Cl)c1	nt	nt	i	nt	i
O=C(Nc1ccc(Br)cc1C(=O)c1ccccc1Cl)c1ccccc1F	nt	nt	nt	nt	i
Fc1cccc(F)c1CN1CCN(c2ccc(Cl)cc2)CC1	i	i	i	i	i
CCCCn1nnnc1C(C1CC1)N1CCC(n2c(=O)[nH]c3ccccc32)CC1 (configuration not stated)	i	i	nt	nt	nt
CCOC(=O)c1ccc(NC(=O)c2cccn(Cc3ccccc3F)c2=O)cc1	nt	nt	i	nt	i
Cc1sc2ncn(CC(=O)N3CCC4(CC3)OCCO4)c(=O)c2c1C	i	i	i	i	30
CCN1/C(=C\C=C\C2=[N+](CC)c3ccccc3C2(C)C)C(C)(C)c2ccccc21	i	i	50	i	i
Cc1ccc(-n2c(O)c(C=N)c(=O)n(-c3ccc(C)cc3)c2=O)cc1	i	i	i	i	i
SMILES	D2 ag-1	D2 PAM-1	D2 ag-2	D2 antagonist	D2 PAM-2
COc1ccc(N2CCN(CCc3ccncc3)CC2)cc1	i	i	i	i	nt
Cc1ccccc1CN1C(=O)C(C)N=C(c2ccccc2)c2ccccc21 (configuration not stated)	nt	nt	i	nt	i
COc1ccc2c(c1O)-c1c(OC)c(OC)cc3c1[C@H](C2)N(C)CC3	i	i	i	i	i
CS(=O)(=O)Nc1ccc(Cc2noc(-c3ccc4[nH]cc(CCN)c4c3)n2)cc1	nt	nt	i	40	i
Cc1ccccc1C1=NCC(=S)Nc2ccc(Cl)cc21	i	i	i	41	i
CCn1c(O)c(C=Nc2ccc(N3CCOCC3)cc2)c(=O)n(CC)c1=S	i	i	35	i	i
CSc1ccc(CN2CCN(C(=O)Cc3ccccc3)CC2)cc1	i	i	nt	nt	nt

From PubChem BioAssay
